In paper PMC10726135, “HNF4α isoforms regulate the circadian balance between carbohydrate and lipid metabolism in the liver” one finds binding signal data, which are given here for 46 sequences.

Whole data set: some 18,000 sequences, median “log2 normalized intensity” near 0.36, cut for the highest 2% near 7.3. What follows is part of a selection rich in the highest values, with near analogues and random picks from the rest.

The target of the assay is T1, HNF4alpha8 (COS-7 nuclear extract) (Homo sapiens, UniProt P41235-5 1-452).
T1 sequence: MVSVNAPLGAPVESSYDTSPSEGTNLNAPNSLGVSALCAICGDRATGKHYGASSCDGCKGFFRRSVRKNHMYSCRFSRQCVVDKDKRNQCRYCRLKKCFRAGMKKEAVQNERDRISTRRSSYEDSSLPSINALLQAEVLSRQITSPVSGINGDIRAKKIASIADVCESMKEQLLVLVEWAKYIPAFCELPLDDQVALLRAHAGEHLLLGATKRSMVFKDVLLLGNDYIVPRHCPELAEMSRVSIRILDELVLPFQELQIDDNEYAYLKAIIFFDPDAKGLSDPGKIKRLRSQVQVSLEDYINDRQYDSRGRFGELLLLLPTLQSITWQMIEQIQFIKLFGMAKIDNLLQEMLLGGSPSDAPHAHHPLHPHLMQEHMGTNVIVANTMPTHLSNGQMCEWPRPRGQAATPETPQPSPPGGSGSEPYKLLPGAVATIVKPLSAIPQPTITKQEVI
Kind of assay: protein-binding microarray; COS-7 nuclear extract on double-stranded Agilent 4x180k PBM; binding buffer, salt, pH and temperature not given in the material; high values mean tight binding. The note with it: chain copies: 2; label: 3' end of strand 1 on the slide; dsDNA, one strand shown. The procedure, abridged:
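Double-stranded oligonucleotides of ~60 nt, representing ~44,000 test sequences in quadruplicate, made up a custom Agilent SurePrint G3 4x180k array. Nuclear extracts from COS-7 cells transiently transfected by CaPO4 with a human HNF4α isoform expression vector were applied, and bound HNF4α was imaged at 2-µm resolution on an Agilent G2565CA scanner. Binding signal refers to the background-corrected, normalized gProcessedSignal output of Agilent software.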
In the case of “ATAAGGTAACAGGCCAAAGGGCAAGAACAAGCCTAGGGAGATTAGAGTATCGGTCGA”, the binding signal turned out to be 3.1 log2 normalized intensity. Take “TCTCAGGTGAGCAGAGGGAGGACAAAGTTCGCCTAGGGAGATTAGAGTATCGGTCGA”: the binding signal is 5.01 log2 normalized intensity. “CTTTGCCCTCCCTAAATCCAGAGGTATTTGGCCTAGGGAGATTAGAGTATCGGTCGA”: the binding signal was determined as 2.04 log2 normalized intensity. For the sequence “CACCTTCTTCCTAGGCAATCCCATGACCTTGCCTAGGGAGATTAGAGTATCGGTCGA”, the binding signal came out at 3.52 log2 normalized intensity.

As for “GGCTAAACCTAGCCCCCTTTCCCTTATCTTGCCTAGGGAGATTAGAGTATCGGTCGA”, the binding signal was 2.81 log2 normalized intensity.

For “CTCCAACTGCTCCTCTTCAACTGATTCTTGGCCTAGGGAGATTAGAGTATCGGTCGA”, the binding signal was determined as -0.845 log2 normalized intensity.

For “GACCTTTGCCCTCTGGCCCTTAAAGGCTTTGCCTAGGGAGATTAGAGTATCGGTCGA”, the binding signal was 7.8 log2 normalized intensity. Turning to “GCCTGCCCTTCGCTCCCCGACCTCCTGCTGGCCTAGGGAGATTAGAGTATCGGTCGA”, the binding signal came out at 2.62 log2 normalized intensity. In the case of “GTAGAGACCTGTCTTCCTGGTGACCTTTGTGCCTAGGGAGATTAGAGTATCGGTCGA”, the binding signal was 7.95 log2 normalized intensity. With “ATCTCAGCTCACTGTAACCTTTGCCCCCCTGCCTAGGGAGATTAGAGTATCGGTCGA”, the binding signal worked out at 9.22 log2 normalized intensity. In the case of “TTCTCTCTTGGACTCTTGGACTCCCTGAAGGCCTAGGGAGATTAGAGTATCGGTCGA”, the binding signal is 5.73 log2 normalized intensity.

On to “ATCAAAGGCTTCTAGAAGAGGTTAAAGACCGCCTAGGGAGATTAGAGTATCGGTCGA”, for which the binding signal came to 1.58 log2 normalized intensity. “TATCAGCTTTGAGACACCTGGCCAAGTACAGCCTAGGGAGATTAGAGTATCGGTCGA”: the binding signal is -0.899 log2 normalized intensity.

On to “GGACAAAGTTCCCCGGGCAGCTGTGTTTGCGCCTAGGGAGATTAGAGTATCGGTCGA”, for which the binding signal was 0.702 log2 normalized intensity. For “ATGTTAGGCTGGAAAACTGGGCTGTTATTTGCCTAGGGAGATTAGAGTATCGGTCGA”, the binding signal is 0.577 log2 normalized intensity.

Turning to “TATCCAATAAAACACTATCTTCTTTCAGTGGCCTAGGGAGATTAGAGTATCGGTCGA”, the binding signal was 0.405 log2 normalized intensity. For the sequence “TCAAAGTCCAAATAGCGCTAACTCTATATCGCCTAGGGAGATTAGAGTATCGGTCGA”, the binding signal is 0.779 log2 normalized intensity. Take “TTTGTCTGTGTAGACTCATCTGGTGTCATTGCCTAGGGAGATTAGAGTATCGGTCGA”: the binding signal was determined as 1.95 log2 normalized intensity. Turning to “AAAACCATTGCAAATTGGATGTTGAACCTCGCCTAGGGAGATTAGAGTATCGGTCGA”, the binding signal worked out at 4.51 log2 normalized intensity. On to “CACTGGGCTGATGACCTTTGACTGAGATGGGCCTAGGGAGATTAGAGTATCGGTCGA”, for which the binding signal stood at 5.81 log2 normalized intensity.

Take “GGTTGTCAGACTGGTGTAGTGGGGAGGGCAGCCTAGGGAGATTAGAGTATCGGTCGA”: the binding signal was 1.35 log2 normalized intensity. Turning to “CAAGGAAAGATAAATAGTGACAAATTGTATGCCTAGGGAGATTAGAGTATCGGTCGA”, the binding signal was -0.0347 log2 normalized intensity.

For the sequence “AGATCATCCTGCAGTTCCTGATCTTTGACCGCCTAGGGAGATTAGAGTATCGGTCGA”, the binding signal was determined as 7.84 log2 normalized intensity. Take “AACTGACACTTGTTTGAATTGTGATAATAAGCCTAGGGAGATTAGAGTATCGGTCGA”: the binding signal came out at 1.04 log2 normalized intensity.

Take “GTCAAACAAAAGAAAATGTGCCCTTTGGACGCCTAGGGAGATTAGAGTATCGGTCGA”: the binding signal is 7.26 log2 normalized intensity. With “ACACACAATAAGGACTTTGGACCGTCTTGTGCCTAGGGAGATTAGAGTATCGGTCGA”, the binding signal turned out to be 8.19 log2 normalized intensity. In the case of “GAGTACTTGGACTTTAACCTTTAGATTACTGCCTAGGGAGATTAGAGTATCGGTCGA”, the binding signal amounted to 7.94 log2 normalized intensity. On to “GCAGAAGGTGTTTCAGATGGACCAAAGGTCGCCTAGGGAGATTAGAGTATCGGTCGA”, for which the binding signal is 6.13 log2 normalized intensity. With “CTGCCCTTTGGAACCTGCCCTCTGTCCCATGCCTAGGGAGATTAGAGTATCGGTCGA”, the binding signal is 4.63 log2 normalized intensity.

As to “TTACTGGGGCCCATTGTATGAGGGTGAAGTGCCTAGGGAGATTAGAGTATCGGTCGA”, the binding signal is 0.972 log2 normalized intensity.

As to “CTGAGAAGATGAAAGACGAAAGGGACTTTGGCCTAGGGAGATTAGAGTATCGGTCGA”, the binding signal was determined as 2.82 log2 normalized intensity.

With “TTGGACTTTGTACATTCCAAATACGATAATGCCTAGGGAGATTAGAGTATCGGTCGA”, the binding signal came out at 5.9 log2 normalized intensity. The same measure for “ACCTGGAACTGAAAGAGACCTTTGACATCAGCCTAGGGAGATTAGAGTATCGGTCGA”: 5.23 log2 normalized intensity; for “AGCCTACCCACCCACACCTCCCCTTTGTTTGCCTAGGGAGATTAGAGTATCGGTCGA”: 3.22 log2 normalized intensity; for “AGCAAACCTGTCTCTCTGCATTCCTCCTGGGCCTAGGGAGATTAGAGTATCGGTCGA”: 0.684 log2 normalized intensity. As for “TGGCGTATGCAGCAGGGCAGCAGCCTGACCGCCTAGGGAGATTAGAGTATCGGTCGA”, the binding signal was found to be 0.823 log2 normalized intensity.

For “CTGACCTTTGCCCCCAGCCTCTCACAGTAGGCCTAGGGAGATTAGAGTATCGGTCGA”, the binding signal is 7.53 log2 normalized intensity. Take “CAATCCAGAAGGCGCTGAACTTTGCCTTGTGCCTAGGGAGATTAGAGTATCGGTCGA”: the binding signal was determined as 5.04 log2 normalized intensity. For the sequence “ATGTCTCCAGAAACCAACCTTTGATCATTCGCCTAGGGAGATTAGAGTATCGGTCGA”, the binding signal turned out to be 5.75 log2 normalized intensity.

Regarding “CTGATGCCCTTTGGATTTAGGCAGTTTTTGGCCTAGGGAGATTAGAGTATCGGTCGA”, the binding signal was determined as 2.92 log2 normalized intensity. Turning to “CCTCCAGCTACTCACTCTTCCCAAATAGGTGCCTAGGGAGATTAGAGTATCGGTCGA”, the binding signal is -0.273 log2 normalized intensity.

As to “TTCTGATCTTTGACCTCTCCAGGGTCCTTGGCCTAGGGAGATTAGAGTATCGGTCGA”, the binding signal is 5.35 log2 normalized intensity. The same measure for “ACATTAATCAGTCGCGTATCTGACTTTATCGCCTAGGGAGATTAGAGTATCGGTCGA”: 0.606 log2 normalized intensity; for “TTAAGATTTGACCCTTGGCCAGGTGCAGTGGCCTAGGGAGATTAGAGTATCGGTCGA”: 5.41 log2 normalized intensity; for “TCCTGGAACTCTGACCTTTGCCCCCAGCCTGCCTAGGGAGATTAGAGTATCGGTCGA”: 10.1 log2 normalized intensity.

As to “TTGTTCAATAAGCAATACATTGAACTTTGAGCCTAGGGAGATTAGAGTATCGGTCGA”, the binding signal was determined as 8.23 log2 normalized intensity.
